Giardia kill: Small Molecules that selectively kill Giardia lamblia: qHTS | Giardia lamblia trophozoite viability | 340,000 tested, 0.15% active | activity change, % at 7.66 µM, hits read low; in the data active = activity change below about -80%; inconclusive = between about -30% and that limit;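 also: parasites exposed to compound for two days anaerobically before the ATP read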
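Giardia trophozoites, 100 cells per well, were exposed to compounds for 48 hrs at 37 deg C under anaerobic conditions; viability was then read as ATP content by bioluminescence after 15-30 min at room temperature.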
DT40 TDP1 no CPT: qHTS for Inhibitors of human tyrosyl-DNA phosphodiesterase 1 (TDP1): qHTS in cells in absence of CPT; DT40 Tdp1-/- hTDP1 cells, no CPT, ATP luminescence, 48 h; 420,000 tested, 15% active; AID 686978, 2013; Potency, µM (series often up to 46.2 µM), for inactives: top-dose activity change, negative = growth inhibition, hits mostly inhibitors; also: potency is read from the fitted curve at half-maximal effect; nearly all actives have a fitted effect of over 55% in size
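Chicken DT40 Tdp1-/- cells stably complemented with human TDP1 were seeded at 400 cells/well with DMSO in place of 20 nM camptothecin. After compound pinning, cells grew at least 48 hr at 37 °C; viability read by CellTiter-Glo luminescence.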
ELG1 DNA repair: qHTS screen for small molecules that inhibit ELG1-dependent DNA repair in human embryonic kidney (HEK293T) cells expressing luciferase-tagged ELG1; Potency, µM (highest dose often 46.1 µM), for the others: at the top dose activity change, negative = inhibition, most hits filed as inhibitors; 330,000 tested, 2.3% active; HEK293T ELG1-luciferase reporter, luminescence, 16 h; DNA damage induced by 5-fluorouridine; AID 504467, 2011; also: potency is read from the fitted curve at half-maximal effect; nearly all actives have a fitted effect of over 55% in size
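Reporter activity after DNA damage by 5-fluorouridine is monitored. Compound-treated cells incubate 16 hr at 37 °C, then ONE-Glo is added for 30 min before luminescence reading.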
TDP1 cell CPT: qHTS for Inhibitors of human tyrosyl-DNA phosphodiesterase 1 (TDP1): qHTS in cells in presence of CPT; Potency, µM (highest dose often 46.2 µM), for inactives: top-dose activity change, negative = growth inhibition, actives largely listed as inhibitors; chicken DT40 Tdp1-/-;hTDP1 cells + 20 nM CPT, ATP luminescence, 48 h; 420,000 tested, 12% active; AID 686979, 2013; also: potency is read from the fitted curve at half-maximal effect; nearly all actives have a fitted effect of over 55% in size
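Chicken DT40 Tdp1-/- cells complemented with human TDP1, 400 cells/well, exposed to compounds plus 20 nM camptothecin for at least 48 h at 37 C; viability read as ATP content by CellTiter-Glo luminescence.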
TDP1 inh: qHTS Assay for Inhibitors of Tyrosyl-DNA Phosphodiesterase (TDP1) | recombinant TDP1, AlphaScreen DNA substrate cleavage | Potency, µM (titrated, usually from 130 µM), for inactives: at the top dose activity change, negative = inhibition, most hits filed as inhibitors | 350,000 tested, 0.28% active; also: potency is read from the fitted curve at half-maximal effect; nearly all actives have a fitted effect of over 40% in size
Target sequence (Q9NUW8 whole entry, looked up): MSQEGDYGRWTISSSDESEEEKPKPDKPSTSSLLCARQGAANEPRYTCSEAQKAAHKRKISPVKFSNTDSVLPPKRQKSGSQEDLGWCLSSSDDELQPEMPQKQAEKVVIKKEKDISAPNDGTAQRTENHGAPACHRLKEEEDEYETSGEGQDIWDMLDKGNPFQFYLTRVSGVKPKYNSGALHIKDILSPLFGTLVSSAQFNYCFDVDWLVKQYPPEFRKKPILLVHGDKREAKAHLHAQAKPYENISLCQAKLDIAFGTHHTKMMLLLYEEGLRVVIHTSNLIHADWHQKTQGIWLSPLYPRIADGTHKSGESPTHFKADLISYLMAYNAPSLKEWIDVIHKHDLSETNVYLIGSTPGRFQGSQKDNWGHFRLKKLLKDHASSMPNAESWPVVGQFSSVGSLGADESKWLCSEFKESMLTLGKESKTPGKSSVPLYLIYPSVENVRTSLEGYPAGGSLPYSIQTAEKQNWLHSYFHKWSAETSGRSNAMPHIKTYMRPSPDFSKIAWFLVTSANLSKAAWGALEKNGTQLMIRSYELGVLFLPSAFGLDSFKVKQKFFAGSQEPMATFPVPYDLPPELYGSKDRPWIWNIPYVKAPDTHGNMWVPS
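Here, a 5' biotin and 3' phosphotyrosine-FITC DNA oligonucleotide reports Tdp1 activity: intact substrate bridges AlphaScreen beads, while cleavage leaves a 3' phosphate and drops signal. All incubations at room temperature.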
IL-1B inflam inh: qHTS for Inhibitors of Inflammasome Signaling: IL-1-beta AlphaLISA Primary Screen; THP-1 LPS/ATP IL-1B secretion, AlphaLISA, 16 h; hits give low values; activity change, % at 57.5 µM; 360,000 tested, 4.7% active; AID 743279, 2014; in the data active = activity change below about -50%; inconclusive = mostly about -30% to -49%
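Secreted IL-1B measured by AlphaLISA bead assay after 16 h compound exposure of THP-1 cells; compounds (final up to 57.5 uM) added 1 h before LPS (250 ng/mL) and ATP (1.25 mM) stimulation; lower signal means less secretion.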
* = called active by the depositor; ? = inconclusive; nt = not tested or not shown; [ ] = remark or other dose. Hits are enriched below; roughly 19% of the tested compounds scored in any of these assays. Unless noted, calls follow the shape of the dose curve; as a rule, active = well fitted curve in the direction sought with a large enough effect; inconclusive = small, poorly fitted or top-dose-only effect, or another doubt; inactive = no such curve, though single readings can be large; an effect the other way counts as inactive or inconclusive. % is scaled to controls: 0 for no effect and ±100 for the full control effect.

SMILES | Giardia kill | DT40 TDP1 no CPT | ELG1 DNA repair | TDP1 cell CPT | TDP1 inh | IL-1B inflam inh
COc1cccc(-n2ccn(CC(=O)Nc3ccccc3F)c(=O)c2=O)c1 | nt | -21% | nt | ? | 0% | nt
CC(C)CNS(=O)(=O)c1ccc(CCC(=O)N2CCCC2)cc1 | 4 | 11% | -1% | 22% | -5% | -1
O=Cc1ccc(I)cc1 | nt | 4µM* | nt | 1.6µM* | nt | nt
O=C1NC(Cc2ccccc2)c2nc3ccc(Cl)cc3c(=O)n2-c2cc3ccccc3cc21 (stereo not given) | nt | 7.3µM* | nt | ? | nt | 16
COc1ccccc1CNC(=O)c1cc(-c2cc(F)ccc2OC(C)C)n[nH]1 | nt | 21µM* | nt | 16µM* | nt | -8
COc1cc(/C=C/C(=O)C2C(=O)C=C(C)OC2=O)cc(OC)c1O (stereo not given) | -21 | ? | 2.6µM* | ? | 4% | -4
COC(=O)C1=C(C)N(c2cc(Cl)cc(Cl)c2)C(=O)C1 | 6 | 8.2µM* | -11% | 7.3µM* | 1% | -27
CN(C)c1nc(N)nc(N(c2ccccc2)c2ccccc2)n1 | 4 | ? | 2% | ? | 3% | -13
CCC(C(=O)Nc1nnc(-c2ccco2)s1)c1ccccc1 (stereo not given) | 2 | -11% | 18% | -25% | -14% | 22
NC(=S)N=Nc1c(O)[nH]c2c(Br)cc(Br)cc12 | 9 | 21µM* | -13% | ? | 5% | 63
Cc1c(NC(=O)/C=C/c2cccs2)c(=O)n(-c2ccccc2)n1C | -7 | -5% | -6% | -1% | 6% | -5
Cc1ccc(NC(=O)CN2C(=O)NC3(CCCCC3C)C2=O)cc1S(=O)(=O)N1CCOCC1 (stereo not given) | nt | 23µM* | nt | ? | nt | -7
O=C(OCC1(COC(=O)c2cccnc2)CCCC(COC(=O)c2cccnc2)(COC(=O)c2cccnc2)C1O)c1cccnc1 | nt | 12% | nt | 2% | nt | nt
O=C(NCc1cccc(C(F)(F)F)c1)C1CCCN(c2cnccn2)C1 (stereo not given) | -6 | 3% | -3% | -8% | 4% | 0
COc1ccccc1N1CCN(S(=O)(=O)c2c(C)nc3sc(C)c(C)n3c2=O)CC1 | nt | 21µM* | nt | 21µM* | -8% | nt
Cc1ccc2oc(C(=O)Nc3cccc(-c4nc5ccccc5s4)c3)c(C)c2c1 | nt | ? | nt | ? | 3% | nt
COc1ccc(Cn2nnnc2C(c2ccccn2)N2CCN(c3cc(Cl)ccc3C)CC2)cc1 (stereo not given) | 11 | ? | ? | 29µM* | 5% | ?
CC(C)Sc1ncc(Cl)c(C(=O)N(Cc2ccc(N(C)C)cc2)C2CCS(=O)(=O)C2)n1 (stereo not given) | nt | ? | nt | 16µM* | 2% | nt
Cc1ccc2c(c1)-c1c(cnn1CC(=O)N1CCN(c3cc(Cl)ccc3C)CC1)CO2 | nt | ? | nt | ? | 0% | nt
COC(=O)[C@]1(Cc2ccccc2)N[C@H](CN(C)C(=O)Nc2ccc(OC)cc2)[C@@H]2C(=O)N(Cc3ccccc3)C(=O)[C@@H]21 | ? | 8.2µM* | -8% | 18µM* | 3% | -26
CC(=O)N1c2ccccc2N=C(c2ccc(C(F)(F)F)cc2)C1C(=O)NC(C)C (stereo not given) | nt | 23µM* | nt | 21µM* | nt | 42
N#Cc1cccc(NC(=O)C2CCN(S(=O)(=O)c3ccc4[nH]c(=O)ccc4c3)CC2)c1 | nt | -15% | nt | -5% | -7% | nt
O=C(Nc1ccc2c(c1)CCCN2C(=O)c1ccco1)c1cc([N+](=O)[O-])ccc1Cl | -10 | ? | ? | ? | nt | -87*
Cc1cccc(/C=C/c2nc3ccccc3c(=O)[nH]2)c1 | 1 | 15µM* | ? | 21µM* | -2% | 3
COc1ccc(Nc2cc(C)nc3ccc(OC)cc23)cc1 | -13 | ? | -31% | -4% | nt | -101*
SMILES | Giardia kill | DT40 TDP1 no CPT | ELG1 DNA repair | TDP1 cell CPT | TDP1 inh | IL-1B inflam inh
COc1c2ccccc2nc2occc12 | nt | 2% | nt | 5% | -5%[56.1 µM] | nt
OC(Cc1ccccc1Br)c1ncc(-c2ccc(Cl)cc2)[nH]1 (stereo not given) | nt | ? | nt | ? | nt | -4
O=C(NCCc1nc(-c2ccccc2)no1)c1ccco1 | 30 | -16% | nt | -5% | nt | 16
COc1ccccc1/C=C/C=C1\Oc2c(ccc(O)c2CN(C)C)C1=O | -19 | ? | 0% | ? | nt | -11
CCOC(=O)CSc1nc2ccccc2c(=O)n1CC1CCCC1 | -11 | 15µM* | -17% | 10µM* | nt | -6
COC(=O)c1ccc(C2C(C#N)=C(C)NC3=C2C(=O)CC(C)(C)C3)cc1 (stereo not given) | 8 | -21% | 3% | -22% | 3% | 23
CC(C)n1nnnc1SCC(=O)c1ccc2c(c1)OCCO2 | -8 | ? | ? | ? | 4% | -8
Cc1ccccc1-c1nc(CN2CCC(C(=O)NC3CCN(Cc4ccccc4)CC3)CC2)c(C)o1 | ? | ? | nt | 21µM* | nt | -8
CC1CCN(c2cc3c(cc2F)c(=O)c(S(=O)(=O)c2cccc(Cl)c2)cn3Cc2ccccc2)CC1 | nt | -17% | nt | 12% | 2% | nt
CCc1ccc(CNC(=O)CCn2ccc3cc(S(=O)(=O)N4CCCC4)ccc32)cc1 | 0 | ? | ? | 21µM* | 0% | -10
COc1ccccc1N1CCN(C(=O)C(=O)c2c(C)[nH]c3ccccc23)CC1 | 8 | -29% | -8% | -16% | 3% | 4
COc1ccccc1CN(Cc1nc2ccccc2c(=O)[nH]1)C(=O)Nc1ccccc1 | -18 | 3.5µM* | ? | 3.5µM* | 3% | -6
Cc1ccc(CNC(=O)Cn2c(=O)n(-c3ccc(C)cc3)c(=O)c3c2c2cc(C)ccc2n3C)cc1 | nt | -14% | nt | -12% | 6% | nt
CCCC#Cc1cnc2c(c1)C(=O)N([C@H](C)CO)C[C@H](C)[C@@H](CN(C)C(=O)CCN1CCCCC1)O2 | nt | ? | nt | -29% | nt | ?
O=C(c1ccc(CNS(=O)(=O)c2ccc(Br)cc2)cc1)N1CCCC1 | 8 | ? | -6% | -28% | 0% | 18
CCC1=NN(C(=O)c2ccccc2O)C(O)(c2ccccc2)C1 (stereo not given) | -1 | 12µM* | -13% | 13µM* | 5% | 107
C=CCc1ccccc1OCCSc1nc(-c2cccs2)nc2cc(=O)[nH]n12 | nt | ? | nt | ? | -5% | nt

From PubChem
